PLCb3 inh = inhibitors of human phospholipase C beta3 | Q01970 | Purified PLC-beta3, fluorogenic substrate, fluorescence | inhibition, % at 12.2 µM | actives 0.18% (n = 370,000); in the data active = inhibition above about 11%;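 also: 0% = median of compound wells on plate and 100% = full blocker control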
KLK7 zymogen act = proKLK7 (human) activation, primary screen; purified proKLK7, EDANS-DABCYL substrate fluorescence; 100% is mature enzyme control, 0% vehicle; activation, % at 7 µM; actives 0.9% (n = 370,000); AID 652039;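 active = activation above the mean of all tested compounds plus 3 SD, computed per campaign excluding outliers beyond control limits, cut at about 13% in these data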
PLC-gamma1 inh = inhibitors of human phospholipase C gamma1; purified PLC-gamma1, fluorogenic substrate, fluorescence; inhibition, % at 12.2 µM; actives 0.84% (n = 370,000); AID 720700; in the data active = inhibition above about 9.5%
sPLA2-III inh = Inhibits HGIII-sPLA2 liposome hydrolysis, primary screen; actives 0.56% (n = 370,000); Q9NZ20; QFRET BODIPY PC-A2 liposome hydrolysis, fluorescence; AID 743126; inhibition, % at 12.2 µM;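 active = inhibition above mean plus 3 SD of compounds lying within the high and low control bounds, cut at about 19% in these data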;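 also: 0% = median of test compound wells and 100% = no enzyme DMSO wells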
ADAM17 inh = inhibitors of human ADAM17; P78536; recombinant ADAM17, EDANS/DABCYL FRET peptide cleavage; inhibition, % at 6.95 µM; actives 0.83% (n = 370,000);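 active = inhibition above the mean of compounds lying between control limits plus 3 SD, set per campaign, cut at about 8.5% in these data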;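 also: 0% = DMSO-only wells as the low control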
Target sequence (P78536 215-824 limits assumed): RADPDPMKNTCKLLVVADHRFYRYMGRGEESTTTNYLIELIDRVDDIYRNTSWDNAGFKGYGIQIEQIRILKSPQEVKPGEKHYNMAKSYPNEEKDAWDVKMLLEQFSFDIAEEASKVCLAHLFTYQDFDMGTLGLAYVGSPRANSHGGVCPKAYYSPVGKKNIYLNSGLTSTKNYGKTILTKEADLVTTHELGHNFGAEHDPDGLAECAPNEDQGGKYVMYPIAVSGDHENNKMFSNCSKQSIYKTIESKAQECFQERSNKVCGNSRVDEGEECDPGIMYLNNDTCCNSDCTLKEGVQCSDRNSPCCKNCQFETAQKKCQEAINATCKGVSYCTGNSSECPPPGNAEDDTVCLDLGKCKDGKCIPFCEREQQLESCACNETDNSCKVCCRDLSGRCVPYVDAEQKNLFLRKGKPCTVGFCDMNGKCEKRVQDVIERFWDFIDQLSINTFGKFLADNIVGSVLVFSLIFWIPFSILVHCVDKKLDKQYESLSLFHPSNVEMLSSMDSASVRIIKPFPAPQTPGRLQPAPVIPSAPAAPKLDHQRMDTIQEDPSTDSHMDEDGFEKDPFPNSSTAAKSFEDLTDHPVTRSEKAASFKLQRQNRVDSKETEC
ADAM10 inh = inhibitors of human ADAM10. O14672. recombinant ADAM10, EDANS/DABCYL FRET peptide cleavage, 3 h. inhibition, % at 7 µM. actives 0.62% (n = 370,000). AID 720582;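 active = inhibition above a per-campaign cutoff equal to the mean of compounds falling between control-based bounds plus 3 SD, cut at about 20% in these data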;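 also: 0% = DMSO wells while the 100% control is not disclosed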
* hit, by the source's call; i = inactive. This is a sample that favours compounds with a hit; in the whole collection about 3.4% have one here.

SMILES | PLCb3 inh | KLK7 zymogen act | PLC-gamma1 inh | sPLA2-III inh | ADAM17 inh | ADAM10 inh
N#Cc1c(C(F)(F)F)cc(-c2ccc(Cl)cc2)[nH]c1=O | -485.0 | 21.3* | -427.4 | -25.3 | i | i
O=C(Nc1ccc2c(c1)CCC2)c1cc(S(=O)(=O)N2CCN(c3ccccc3)CC2)ccc1Cl | -3.1 | -1.0 | 0.3 | -5.8 | 6.6 | 21.6*
COc1ccc(C(=O)OCC(=O)N2CCOCC2)cc1S(=O)(=O)N1CCOCC1 | -4.2 | 0.5 | -0.5 | 3.8 | 2.1 | -7.9
COc1ccc(C(CNC(=O)c2ccc(C)c(S(=O)(=O)N3CCOCC3)c2)N2CCCC2)cc1 (stereo not drawn) | -14.9 | 0.0 | 10.3* | 11.3 | 0.3 | -6.0
COC(=O)[C@]12C[C@H](CC(=O)NCc3cccs3)C(=O)N(CCC3=CCCCC3)C1=C[C@H](C(C)(C)C)O[C@@H]2C | 1.8 | -0.1 | 2.4 | 1.0 | 0.9 | 2.3
O=C(CN1C(=O)S/C(=C\c2ccc(Cl)cc2)C1=O)NNC(=O)c1ccccc1O | -14.4 | 0.5 | 3.1 | 43.9* | -0.4 | 7.3
COc1cccc(OC)c1OCCCCCCN1CCN(C)CC1 | -1.4 | -0.1 | 13.0* | 3.5 | 2.2 | 5.0
CCCCCCS(=O)[C@H]1CS(=O)(=O)C[C@@H]1S(=O)CCCCCC (stereo partly drawn) | 10.6* | 0.1 | 3.1 | -1.4 | 1.9 | 5.7
Cc1ncc([N+](=O)[O-])n1CC(=O)Nc1ccc(F)cc1 | 1.4 | -0.8 | 0.3 | -2.4 | -1.6 | -4.8
Cc1[nH]n(-c2ccccc2)c(=O)c1C(c1cccc([N+](=O)[O-])c1)c1c(C)[nH]n(-c2ccccc2)c1=O | 6.8 | -0.3 | 12.7* | -9.7 | 4.6 | 5.2
CCCCNc1cccc2c1S(=O)(=O)N[C@H](C)CO2 | 0.0 | 0.5 | 0.5 | 5.4 | -2.3 | -10.2
COc1ccc(/C=C/c2cc(-c3ccc(C)cc3)o[n+]2C)cc1 | -211.0 | 32.1* | -177.6 | 2.1 | -159.2 | i
C#CCN(C[C@@H]1[C@@H](OC(=O)Nc2cccs2)[C@@H](OC(=O)Nc2cccs2)Cn2c(=O)ccc(=O)n21)S(=O)(=O)c1ccc(C)cc1 | -4.3 | -0.6 | -3.5 | -15.7 | 10.5* | 18.1
O=C(NCCCl)c1ccc(OCc2ccccc2)cc1Cl | -2.5 | 0.0 | 2.1 | 21.5* | -2.5 | -7.0
CC1CCC(NC(=O)CCNC(=O)c2ccccc2)CC1 (stereo not drawn) | -0.1 | -0.8 | 2.2 | 1.9 | 1.8 | 4.0
O=C(c1ccc(Cl)c(Cl)c1)N1CCC(=O)N(C(COCc2cccc(Cl)c2)Cc2ccccc2)CC1 (stereo not drawn) | 1.4 | 0.9 | 4.8 | -12.6 | 12.7* | 28.5*
CCCCC(=O)N1CCC(NS(=O)(=O)c2ccc3c(c2)CCN3C(C)=O)CC1 | 0.0 | 0.1 | 7.0 | 18.0 | -1.1 | -9.1
COc1ccc(CC(=O)NCC2CCCN(Cc3ccc(F)c(OC)c3)C2)cc1 (stereo not drawn) | -2.0 | 0.1 | 0.2 | 0.2 | -0.3 | 7.6
CNC[C@H](CC1CCCCC1)NC[C@H](Cc1ccccc1)NCCC12CC3CC(CC(C3)C1)C2 | 4.2 | -0.4 | 10.0* | 10.4 | -3.4 | -1.2
Cc1ccc(C(=O)CCC(=O)OC(C)C(=O)NC2CCCCC2C)cc1 (stereo not drawn) | -2.4 | 0.0 | 1.2 | -3.8 | -1.1 | 0.5
Cc1nc(C(F)(F)F)ccc1C(=O)N1CCC(C)(C(=O)O)C1 (stereo not drawn) | 3.3 | 0.7 | -1.6 | 7.2 | -0.9 | 0.7
COc1ccc(NC(=O)CN2CCN(c3nc(-c4cccc(OC)c4)cs3)CC2)cc1 | -2.7 | 0.2 | 2.0 | 3.2 | 8.6 | 20.3*
O=C1Cc2ccccc2C(=O)N1 | -0.5 | 0.5 | 10.7* | 1.0 | -1.8 | -15.1
CC1(C)N=C(N)N=C(N)N1c1ccc(CCCCc2ccccc2)cc1 | 4.5 | -0.2 | 10.5* | -2.8 | 0.6 | 10.1
O=C1c2cccc(NCCNCCO)c2C(=O)c2cccc(NCCNCCO)c21 | -4.2 | -1.1 | -3.2 | 30.0* | -7.0 | -15.9
SMILES | PLCb3 inh | KLK7 zymogen act | PLC-gamma1 inh | sPLA2-III inh | ADAM17 inh | ADAM10 inh
CCOC(=O)CNC(=O)CSc1nc2c(C)cccc2cc1CC | -0.3 | 0.1 | -0.3 | 3.8 | -1.1 | 3.8
CC1CC(C)CN(C(=O)c2cc3cc(Br)cc(Br)c3o2)C1 (stereo not drawn) | 0.3 | 0.1 | -2.1 | 2.1 | 0.8 | -4.7
C[C@@H]1CN([C@@H](C)CO)C(=O)CCCn2cc(nn2)CO[C@H]1CN(C)C(=O)CCC(F)(F)F | -0.6 | 0.5 | -2.3 | 9.3 | -3.2 | -9.7
Fc1ccccc1-c1ccc(/C=N/Nc2nc3ccccc3[nH]2)o1 | i | -1.1 | -431.0 | 30.0* | 0.9 | -14.8
CC(=O)C1C(c2ccc(C)cc2)c2c(n[nH]c2C)CC1(C)O (stereo not drawn) | 3.9 | -0.3 | 3.8 | -1.4 | -14.4 | 4.7
O=C1C=CC(=O)C(CNc2ccc(C(=O)OCc3ccccc3)cc2)=C1 | -14.7 | 0.3 | -10.0 | 25.9* | 3.4 | 5.3
NC(=O)c1ccccc1NCC(=O)c1ccc(F)cc1 | -169.5 | 2.7 | -112.4 | 21.3* | -157.9 | -363.6
Cc1ccc(N(CC(=O)O)S(C)(=O)=O)cc1 | -0.1 | 0.2 | 0.0 | -3.7 | -0.8 | 5.0
O=C1c2cccc(OCc3ccc(F)cc3)c2CCN1Cc1ccc(F)cc1 | 4.5 | -0.4 | 11.3* | -15.9 | 6.5 | 19.3
C=CCC[C@H](Cc1ccc(F)cc1)C(=O)OC[C@@H](NC(=O)[C@@H](CC=C)CC(=O)N[C@@H](CO)Cc1ccccc1)C(C)(C)C | 1.6 | 0.2 | 1.1 | -27.0 | 8.2 | 20.5*
CCOc1ccc(N=Cc2ccc([N+](=O)[O-])cc2)c(O)c1 | -99.5 | 18.0* | -72.5 | -22.8 | -3.6 | -22.5
COc1ccccc1Cc1c(-c2ccccc2)nc2ccc(C)cn12 | -16.2 | -0.1 | -11.9 | 1.2 | -25.6 | -95.6
CC1(c2cccc(Br)c2)NC(=O)N(CC(=O)Nc2cccnc2Cl)C1=O (stereo not drawn) | -0.5 | -0.4 | 10.5* | -11.2 | 4.0 | 7.3
Cc1ccc2c(c1)N(S(=O)(=O)c1ccc(CN3C(=O)c4cccnc4C3=O)s1)CCO2 | -4.2 | 0.1 | 11.8* | 0.9 | 1.4 | 9.7
CCCCn1c(NS(=O)(=O)c2ccccc2)c(S(=O)(=O)c2ccc(C)cc2)c2nc3ccccc3nc21 | -19.6 | 3.6 | 16.9* | 26.5* | -32.0 | -102.1

Screening results from PubChem BioAssay.
